Compounds with a hit are over-represented: about 32% of the library has one in this group of screens.
PostGolgi ctrl = growth inhibition of yeast control strain, primary screen, counter-screen for post-Golgi transport modulator project | efflux-deficient yeast background strain, growth absorbance A615, 16 h | inhibition, % at 10 µM | 98,000 tested, 5% active
CYP2C19 inh = blockers of cytochrome P450 2C19 activity – biochemical, luminescence, ADME assay, primary screen; 96,000 tested, 21% active; inhibition, % at 5 µM; AID 778, 2007; CYP2C19 Supersomes, luciferin-H EGE luminescence, 30 min; P33261;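 active means CYP2C19 inhibition above a set limit at 5 µM in the primary screen, cut at about 50% in these data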;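 further: plate controls were negative control wells for no effect and 2.5 mM tranylcypromine positive control for full effect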
Target sequence (P33261 whole entry, looked up): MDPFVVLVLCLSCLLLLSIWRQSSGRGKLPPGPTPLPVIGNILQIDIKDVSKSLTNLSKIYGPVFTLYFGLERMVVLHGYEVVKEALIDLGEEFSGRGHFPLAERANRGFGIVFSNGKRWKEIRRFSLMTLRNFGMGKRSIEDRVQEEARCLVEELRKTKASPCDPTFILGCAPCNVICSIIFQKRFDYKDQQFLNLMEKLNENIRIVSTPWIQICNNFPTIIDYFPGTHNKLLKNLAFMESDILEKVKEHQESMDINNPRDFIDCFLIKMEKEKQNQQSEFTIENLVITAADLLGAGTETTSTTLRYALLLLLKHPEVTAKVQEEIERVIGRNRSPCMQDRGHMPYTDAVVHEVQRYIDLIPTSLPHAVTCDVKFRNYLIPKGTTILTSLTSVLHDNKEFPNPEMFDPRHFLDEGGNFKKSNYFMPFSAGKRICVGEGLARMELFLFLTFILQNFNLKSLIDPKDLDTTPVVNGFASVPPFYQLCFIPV
CYP2C9 inh = blockers of cytochrome P450 2C9 activity – biochemical, luminescence, ADME assay, primary screen. P11712. CYP2C9 Supersomes, luciferin-H conversion. inhibition, % at 5 µM. 96,000 tested, 20% active. AID 777, 2007;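 active means blocking of liver enzyme CYP2C9 beyond about 50% at 5 µM, limit read from the data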
PostGolgi yeast = phenotypic screen on post-Golgi transport, primary screen; post-Golgi transport phenotypic cell assay; inhibition, % at 10 µM; 98,000 tested, 0.9% active; AID 739, 2007;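 further: yeast cells grown in 1536-well plates; yeast grown about 18 h at 30C before absorbance read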
CYP2C19 act = human CYP2C19 activators, primary screen, biochemical, luminescence | recombinant CYP2C19, luciferin-H EGE luminescence; active compounds read high; 0 = fully inhibited enzyme, 1 = untreated enzyme | activation factor at 5 µM | 96,000 tested, under 10 active;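 active means activation factor of at least 2 at 5 µM in the primary screen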;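 further: 0 = wells with 2.5 mM tranylcypromine and 1 = vehicle-only wells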
CYP2C9 activ = human CYP2C9 activators, primary screen, biochemical, luminescence; Cytochrome P450 2C9 (Homo sapiens), P11712; 96,000 tested, 1.4% active; AID 1024, 2008; activation factor at 5 µM; recombinant CYP2C9, luciferin-H conversion; active compounds read high; factor 1 = untreated enzyme, 0 = blocked;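 active means activation factor of 2 or more for CYP2C9 at a 5 µM dose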;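 further: 0 = sulfaphenazole-blocked wells and 1 = vehicle-only wells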
* = called active by the depositor; . = not tested or not shown. Unless noted, no stated cut-off is given here; in the data, active means inhibition above about 30%; inactive means the rest.

SMILES	PostGolgi ctrl	CYP2C19 inh	CYP2C9 inh	PostGolgi yeast	CYP2C19 act	CYP2C9 activ
Cc1ccccc1C(=O)Nc1ccccc1	-4	-8	-16	-6	1.1	1.2
Cc1c(C(=O)N2CCCCC2)sc(NC(=O)C(C)C)c1C#N	4	62*	68*	9	0.4	0.3
COc1ccc(C(C(=O)NC2CCCC2)N(C(=O)c2ccoc2C)c2ccc(C)cc2)cc1 (configuration not stated)	4	50*	73*	18	0.5	0.3
CCCC(=Nc1ccccc1)C1=C(O)C(C(=O)OC)C(C)(C)CC1=O (configuration not stated)	12	69*	45	2	0.3	0.5
CC(C)NC(=O)c1ccc2c(c1)N(CC(=O)N1CCOCC1)C(=O)C(C)(C)O2	12	8	15	2	0.9	0.8
Cc1cccc(S(=O)(=O)Nc2ccc(C)c3c2OC(C)(C)C3)c1	9	97*	-111	1	0	2.1*
CC(C)Oc1ccc(C(=O)N(Cc2ccco2)C2CCS(=O)(=O)C2)cc1 (configuration not stated)	0	7	-1	-2	0.9	1
COC(=O)C1=C(N)Oc2cc(C)n(CCCn3ccnc3)c(=O)c2C1c1cccc(Cl)c1 (configuration not stated)	.	83*	92*	.	0.2	0.1
COc1ccc(-c2c(C(=O)O)nc3ccccc3c2C(=O)O)cc1	16	4	1	3	1	1
COc1ccc(OC)c(-c2c[n+](=O)c3c(n2[O-])CCCC3)c1	-4	-20	-11	5	1.2	1.1
COC(=O)c1cc(NC(=O)Cc2ccc(OC)c(OC)c2)cc(C(=O)OC)c1	19	12	82*	4	0.9	0.2
CC(=Nc1ccccc1)C1=C(O)COC1=O	-5	27	0	-10	0.7	1
CCC(C(=O)O/N=C(\N)c1cccc(C)c1)c1ccccc1 (configuration not stated)	11	12	23	-5	0.9	0.8
Cc1ccc(-c2nnc(SCc3nc(N)nc(Nc4ccccc4C)n3)n2N)cc1	14	42	37	11	0.6	0.6
COc1ccccc1Cc1noc(-c2cc(Cl)ccc2OC)n1	11	48	-134	-3	0.5	2.3*
CCOC(=O)c1c(C)oc2c1cc(O)c1ccccc12	39*	33	73*	-6	0.7	0.3
COc1ccc(C(=O)Nc2cc(C(F)(F)F)ccc2Cl)cc1OC	9	3	-147	3	1	2.5*
O=C(Cn1nnc(-c2ccccc2Cl)n1)N1CCN(S(=O)(=O)c2ccc(Cl)cc2)CC1	13	12	11	2	0.9	0.9
Cc1ccc(O)c(-c2cc(C(F)(F)C(F)F)[nH]n2)c1	17	84*	83*	12	0.2	0.2
CCOC(=O)c1sc(N(Cc2ccccc2)C(=O)CSc2ncn[nH]2)nc1C	-1	5	79*	-2	1	0.2
CCC(c1nnnn1Cc1ccc2c(c1)OCO2)N1CCN(c2ccc(F)cc2)CC1 (configuration not stated)	10	43	87*	6	0.6	0.1
O=C(NCCOC(=O)C1COc2ccccc2O1)c1cccnc1 (configuration not stated)	0	5	12	-6	1	0.9
COc1ccc(CC(=O)N2CC(C)CC(C)C2)cc1 (configuration not stated)	23	41	-3	4	0.6	1
COc1ccc(Cl)cc1N(CC(=O)Nc1ccc2c(c1)OCO2)S(C)(=O)=O	-4	95*	86*	0	0.1	0.1
N#Cc1c(SCC(=O)N2CCOCC2)nsc1SCC(=O)N1CCOCC1	-7	-13	-8	-3	1.1	1.1
SMILES	PostGolgi ctrl	CYP2C19 inh	CYP2C9 inh	PostGolgi yeast	CYP2C19 act	CYP2C9 activ
Cc1cccc(NC(=O)C2CCCN2C(=O)Oc2ccccc2)c1 (configuration not stated)	-8	88*	57*	-3	0.1	0.4
Cc1csc(C(C#N)C(=O)c2ccc(S(=O)(=O)N3CCCC3)cc2)n1 (configuration not stated)	16	22	72*	-6	0.8	0.3
CCCCn1c2c(c3ccccc31)CCc1nonc1-2	.	-5	0	.	1.1	1
COc1ccc(CCNC(=O)CNS(=O)(=O)c2ccc(Br)s2)cc1OC	7	32	44	6	0.7	0.6
COc1ccc(-c2[nH]ncc2-c2cnn(-c3ccccc3)c2)c(O)c1	15	69*	82*	17	0.3	0.2
CC1=CC(C)(C)Nc2ccc(OC(=O)C(Cc3ccccc3)N3C(=O)c4ccccc4C3=O)cc21 (configuration not stated)	3	8	56*	1	0.9	0.4
Cc1ccccc1NC(=O)CN1C(=O)NC(C)(c2ccc3c(c2)OCO3)C1=O (configuration not stated)	0	30	10	-1	0.7	0.9
CCN(CC)c1nc(SCC(=O)O)nc(N(CC)CC)n1	40*	3	6	17	1	0.9
CCC(C(=O)NC1CCCC1)N(Cc1ccc2c(c1)OCO2)C(=O)c1snc(C(N)=O)c1N (configuration not stated)	13	92*	44	-7	0.1	0.6
Cc1ccc(C2CC(=O)c3cnc(N4CCN(c5ccccc5)CC4)nc3C2)cc1 (configuration not stated)	12	43	54*	-4	0.6	0.5
CN(CCOc1ccccc1)c1ccc(S(=O)(=O)N2CCCCC2)cn1	13	24	-24	-2	0.8	1.2
Cc1scc(C(=O)N2CCN(S(C)(=O)=O)CC2)c1-c1ccccc1	8	97*	34	-11	0	0.7
O=C1CCC(=O)N1CN(Cc1ccco1)CN1C(=O)CCC1=O	6	-12	-8	3	1.1	1.1
CN(CCCC(=O)NCc1ccco1)S(=O)(=O)c1ccccc1	4	39	36	1	0.6	0.6
CCOC(=O)C1=C(c2cccc(F)c2)NC(=S)NC1C (configuration not stated)	7	72*	6	16	0.3	0.9
O=C(c1cc(-c2ccc(Cl)cc2)on1)N1CCOCC1	26	7	4	-3	0.9	1
Cc1nn(-c2ccccc2)c(C)c1NS(=O)(=O)c1ccccc1	6	96*	91*	-4	0	0.1
Cc1cccc2cc(CN(CCCN3CCOCC3)Cc3nnnn3C(C)(C)C)c(=O)[nH]c12	5	46	25	3	0.5	0.8
